Screens as filed in PubChem.
ADAM17 inh: inhibits human ADAM17. P78536. recombinant ADAM17, EDANS/DABCYL FRET peptide cleavage. inhibition, % at 6.95 µM. 370,000 compounds, 0.83% hits. AID 720648;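 active means inhibition above the mean of compounds lying between control limits plus 3 SD, set per campaign, cut at about 8.5% in these data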;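 further: 0% = DMSO-only wells as the low control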
Target sequence (P78536 215-824 limits assumed): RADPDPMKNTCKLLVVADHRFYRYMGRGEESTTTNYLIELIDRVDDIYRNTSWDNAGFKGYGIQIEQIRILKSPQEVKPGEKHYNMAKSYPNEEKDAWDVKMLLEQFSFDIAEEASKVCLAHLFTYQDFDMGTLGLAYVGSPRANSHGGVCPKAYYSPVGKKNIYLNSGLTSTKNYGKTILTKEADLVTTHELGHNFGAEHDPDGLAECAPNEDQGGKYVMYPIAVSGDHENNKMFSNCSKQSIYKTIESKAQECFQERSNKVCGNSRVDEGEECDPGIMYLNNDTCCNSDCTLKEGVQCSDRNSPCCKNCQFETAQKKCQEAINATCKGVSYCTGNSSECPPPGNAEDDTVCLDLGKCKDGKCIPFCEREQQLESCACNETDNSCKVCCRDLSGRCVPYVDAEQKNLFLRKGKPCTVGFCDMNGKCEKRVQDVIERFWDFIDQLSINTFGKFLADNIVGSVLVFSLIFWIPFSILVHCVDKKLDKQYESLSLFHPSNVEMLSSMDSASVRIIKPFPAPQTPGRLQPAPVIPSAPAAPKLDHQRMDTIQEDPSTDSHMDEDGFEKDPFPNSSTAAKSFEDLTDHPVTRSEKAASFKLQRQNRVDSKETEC
ADAM10 inh: ADAM10 inhibition, QFRET primary screen | O14672 | recombinant ADAM10, EDANS/DABCYL FRET peptide cleavage, 3 h | inhibition, % at 7 µM | 370,000 compounds, 0.62% hits;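 active means inhibition above a per-campaign cutoff equal to the mean of compounds falling between control-based bounds plus 3 SD, cut at about 20% in these data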;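 further: 0% = DMSO wells while the 100% control is not disclosed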
PLC-beta3 inh: blocks human PLC-beta3 enzyme activity | Purified PLC-beta3, fluorogenic substrate, fluorescence | inhibition, % at 12.2 µM | 370,000 compounds, 0.18% hits; in the data active means inhibition above about 11%;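 further: 0% = median of compound wells on plate and 100% = full blocker control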
sPLA2-III inh: Inhibits HGIII-sPLA2 liposome hydrolysis, primary screen; QFRET BODIPY PC-A2 liposome hydrolysis, fluorescence; Q9NZ20; inhibition, % at 12.2 µM; 370,000 compounds, 0.56% hits; AID 743126;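 active means inhibition above mean plus 3 SD of compounds lying within the high and low control bounds, cut at about 19% in these data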;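 further: 0% = median of test compound wells and 100% = no enzyme DMSO wells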
PLC-gamma1 inh: PLC-gamma1 (human) inhibition, primary screen | purified PLC-gamma1, fluorogenic substrate, fluorescence | 370,000 compounds, 0.84% hits | inhibition, % at 12.2 µM; in the data active means inhibition above about 9.5%
proKLK7 act: activates the human kallikrein-7 zymogen | activation, % at 7 µM | 370,000 compounds, 0.9% hits | purified proKLK7, EDANS-DABCYL substrate fluorescence; 100% is mature enzyme control, 0% vehicle | P49862;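 active means activation above the mean of all tested compounds plus 3 SD, computed per campaign excluding outliers beyond control limits, cut at about 13% in these data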
KLK7 act conf: proKLK7 activation, confirmation | shares compounds with proKLK7 act | purified proKLK7, EDANS-DABCYL substrate fluorescence; scaled: vehicle 0, mature enzyme 100 | activation, % at 7 µM | 3,200 compounds, 68% hits | AID 686949;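 active means activation, as change over the incubation, above the mean of all tested compounds plus 3 SD, cut at about 13% in these data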
EDANS interfere: fluorescence interference counter-screen for KLK7 activators; shares compounds with proKLK7 act; EDANS-DABCYL substrate fluorescence interference, no enzyme, 4 h; solvent 0%, active enzyme control 100%; activation, % at 7 µM; 3,200 compounds, 80% hits; AID 686952;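 active means activation above the all-compound mean plus 3 SD, ignoring values outside control-based bounds, cut at about 4.8% in these data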;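 further: value is the 4 h activation minus the activation read at time zero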
EDANS interf: optically interferes with EDANS-DABCYL fluorescence, kallikrein-7 activator counter-screen; EDANS-DABCYL peptide fluorescence interference, no enzyme; shares compounds with proKLK7 act; AID 720493; 250 compounds, 20% hits; EC50, µM;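 active means compounds that raise the fluorescence signal in this interference counterscreen, with EC50 at or below 10 µM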;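 further: intact quenched peptide substrate alone read at 355 nm excitation and 520 nm emission; signal is fluorescence gain from T0 to T4 after four hours at room temperature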
* hit, by the source's call; i = inactive; . = no result shown. Most compounds without a hit are left out; they make up all but 3.4% or so of the library.

SMILES	ADAM17 inh	ADAM10 inh	PLC-beta3 inh	sPLA2-III inh	PLC-gamma1 inh	proKLK7 act	KLK7 act conf	EDANS interfere	others
O=c1c2ccc(F)cc2nc2sc(Nc3ccc4c(c3)CCC4)nn12	-7	-8	-3	5	-1	.	.	.
CCNC(=O)COC(=O)c1cc(-c2ccc(OC)cc2)nc2ccccc12	-136	-401	i	-15	i	174*	208*	260*
O=C(CCCCCn1c(=S)[nH]c2ccc(N3CCOCC3)cc2c1=O)NCc1ccccc1	-18	-79	-232	12	-217	-2	.	.
CC(C)CNC1=CC(=O)CC(c2ccco2)C1 (stereo not given)	-5	-12	-7	-4	-5	0	.	.
CC[C@]12c3[nH]c4cc(-c5ccco5)ccc4c3CCN1C(=O)[C@@H](CC(=O)NCc1ccco1)C[C@@H]2C(=O)N1CCN(C(=O)C2CC2)CC1	-290	i	i	-8	i	100*	67*	93*
COC(=O)C1CN(C2CC2)CCS(=O)(=O)N1Cc1cn(Cc2ccc(Cl)cc2)nn1 (stereo not given)	1	-3	0	3	0	1	.	.
Cc1ccc2c(CN3CCN(Cc4ccc5c(c4)OCO5)CC3)cc(=O)oc2c1C	-2	-3	1	-3	0	1	.	.
Nc1ccc2ncccc2c1N	2	-4	-42	5	-37	0	.	.
Clc1ccc(-c2cnc3cccnn23)cc1	-265	i	i	-1	i	32*	37*	22*	EDANS interf=>70
O=C(Nc1nccs1)c1ccc(N2CCOCC2)c([N+](=O)[O-])c1	6	0	1	5	5	13*	1	0
O=c1[nH]c(Nc2ccccn2)cc2ccccc12	-172	i	-355	1	-224	22*	21*	21*
Cc1ccccc1-n1c(=O)c(C#N)cc2c(=O)n3ccccc3nc21	i	i	-464	4	-344	13*	71*	73*
CCCCN(C)CCn1c(=S)[nH]c2ccc(N3CCOCC3)cc2c1=O	-153	i	i	15	i	68*	-8	-8
C=CC[C@]1(c2ccccc2)C(=O)N2C[C@H]3CON(C)[C@H]3C[C@H]2c2ccccc21	-4	-7	1	-3	-1	1	.	.
CCOC(=O)C1=C(C)OC(N)=C(C#N)C1c1cc2c(cc1[N+](=O)[O-])OCO2 (stereo not given)	-346	i	-284	-3	-286	29*	15*	15*
Cc1noc(C)c1C(C)C1=CCCCC1 (stereo not given)	-2	4	4	5	-1	0	.	.
COC(=O)[C@]12C[C@H](CC(=O)NCCc3ccccc3OC)C(=O)N(Cc3ccco3)C1=C[C@H](COCc1ccccc1)O[C@@H]2C	0	7	-3	-6	0	0	.	.
CC(C)N(C(=O)[C@H]1C[C@H](CC(=O)NC(C)(C)C)C(=O)N2CCc3c([nH]c4cc(-c5ccco5)ccc34)[C@]12C)C(C)C	-74	-265	i	-11	-357	20*	12	20*
CCOC(=O)c1sc(-c2cccs2)nc1C	-22	-62	-48	-1	-27	-1	.	.
Cc1cccnc1NC(=O)c1ccc([N+](=O)[O-])o1	-85	-270	-29	-1	-28	17*	19*	21*
CCc1nc(CN2CCCC(C(=O)c3ccc4c5c(cccc35)CC4)C2)c(C)[nH]1 (stereo not given)	-140	-467	-165	-24	-131	15*	-4	0
C/C(=N\NC(=O)c1ccccc1O)C1C(=O)c2ccccc2C1=O	3	0	-10	-10	-7	1	.	.
CCNC(=O)NC(=O)CSc1cccc(C(F)(F)F)c1	3	1	2	-4	-1	0	.	.
Cc1[nH]n(-c2ccccc2)c(=O)c1C(=O)c1ccccc1	0	-8	2	2	4	0	.	.
Cc1ccc(S(=O)(=O)c2cc3c(=O)n4ccccc4nc3n(C)c2=N)cc1	-60	-201	-32	8	-23	2	.	.
SMILES	ADAM17 inh	ADAM10 inh	PLC-beta3 inh	sPLA2-III inh	PLC-gamma1 inh	proKLK7 act	KLK7 act conf	EDANS interfere	others
COc1ccc(-c2cc(C(=O)N/N=C(\C)c3cccnc3)c3ccccc3n2)cc1	-121	-332	i	-1	-414	37*	-78	-71
O=[N+]([O-])c1ccccc1/C=C/C=Nn1c(-c2ccc(F)cc2)n[nH]c1=S	4	13	-113	14	5	0	.	.
Cc1[nH]nc2c1C(c1ccsc1)C1=C(CC(C)(C)CC1=O)N2 (stereo not given)	-215	i	-382	4	-325	14*	13*	17*
Cn1nc(C(=O)N2CCc3ccccc3C2)c2ccccc2c1=O	-2	4	2	0	2	0	.	.
CCOC(=O)N1Cc2cc3ccccc3nc2C1	1	6	4	-5	5	0	.	.
O=C1c2ccccc2C(Nc2ccc(Cl)cn2)N1Cc1ccccc1 (stereo not given)	0	-1	-5	10	2	0	.	.
O=C(Nc1ccc2nc(-c3ccccn3)c(-c3ccccn3)nc2c1)N1CCOCC1	-148	-435	i	0	i	36*	70*	66*
COc1cc(NC(=O)c2c(F)cccc2F)c(Cl)cc1Cl	-1	-6	-1	-7	-2	21*	28*	27*
Cc1cc(-n2c(=O)c(C#N)cc3c(=O)n4ccccc4nc32)no1	i	i	i	-6	i	22*	30*	57*
O=C(Nc1cccc2c1[nH]c1ccccc12)C(F)(F)F	-4	-16	-4	-2	-3	21*	16*	12*	EDANS interf=i
CC(C)c1cc(NCCOCCO)n2c(nc3ccccc32)c1C#N	i	i	i	1	i	54*	52*	50*
Cc1nc2ccc(NC(=O)N3CCCCC3)cc2nc1C	-496	i	i	6	i	35*	69*	57*	EDANS interf=>69
CCOC(=O)N1CCc2[nH]c3ccc(C)cc3c2C1	-10	-18	-97	-15	-61	17*	23*	23*
